# Reference: the supplement of paper PMC11417369
# ± gives the standard deviation of the averaged measurements. Over roughly 25,000 sequences, “ln(normalized median fluorescence intensity)” has its median near 8.9; the highest 2% begin near 10. For the sample, the highest values were picked, then their nearest neighbours and some sequences at random.
# System: PfAP2-LT AP2 domain (GST-tagged)
# Test: gcPBM binding intensity (ln(normalized median fluorescence intensity)); higher = stronger DNA binding
# How it was run: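 Plasmodium falciparum DNA-binding domains carrying a GST tag were expressed in E. coli and applied for 1 h, at about 25 μg on average, to an Agilent 4 × 180k array. The array held primer-extended double-stranded 36-bp intergenic genomic probes together with negative controls, and binding took place in 1× PBS with 1% milk, 0.2 mg/ml BSA, 0.5% salmon testes DNA and 0.03% Triton X-100. An Alexa488 anti-GST antibody detected bound protein, and the array was scanned at 488 nm. Binding intensity is taken as the highest Masliner-normalised natural-log median intensity across replicate spots of either probe orientation.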
row,Sequence,gcPBM binding intensity (ln)
1,TACTTGTTATTAACATGTACAAAAAAAAAAAAAATT [XGTACX_site1338],8.46 ± 0.42
2,AACATACACATATACACACACACATATATACATATA [CACACA_site1093],9.89 ± 0.23
3,AAAAAAAAAAAACATACACACATACATACAGATATA [CACACA_site4681],9.32 ± 0.36
4,TACACAAATATATATATATATATATATATATATATA [XGTACX_negctrl_site305],10 ± 0.5
5,GATGAATAAATCAAAGCACACATACACCCACATATA [CACACA_site7986],9.67 ± 0.13
6,GATCCATTATTGATCCGTACTTATTCATGTTATATA [XGTACX_site5946],8.91 ± 0.51
7,ACTTGACACGGACACACACACATATATAAAAAAAAA [CACACA_site4576],9.53 ± 0.51
8,CGTACATAATTTTAATCACACACAAACAAACACATA [CACACA_site7947],9.42 ± 0.34
9,ATAAAATGAACAAACACACACACATATATATATATA [CACACA_site2402],10.2 ± 0.13
10,GTTCATCACATATACACATGCATATTCTAATATGTA [TGCATGCA_site809],8.95 ± 0.41
11,CAATCAACAAAACATACACACACATATATATATATA [CACACA_site8979],10 ± 0.33
12,CATACATAGAAACACACACACACACCCACCCACAAA [CACACA_site494],10.19 ± 0.028
13,TAAACATACCTATACACACACACACGCACACGCACA [CACACA_site6372],10.22 ± 0.042
14,TAACACATAAATAAATATATACATATATATAAAATA [CACACA_negctrl_site375],8.81 ± 0.46
15,TATAATGATGATGATAGTACGTATTAGTATAAAAAA [XGTACX_site9],8.81 ± 0.52
16,TATACACATATATAAACACACAAAAAAAAAAAAAAA [CACACA_site7041],8.88 ± 0.49
17,ACAATAAAAATTTATGCATGTGAATTGAAAAAAAAA [TGCATGCA_site1037],8.72 ± 0.48
18,AGAAAAAAACAACATGCACACGCACCCACAAAAAAA [CACACA_site7908],9.51 ± 0.28
19,CATATACATAGACACACACACACATAAATAAATATA [CACACA_site6749],9.91 ± 0.33
20,ATTAAAAAAATTAAAAGTACACATATTTCAATGATA [XGTACX_site5606],8.43 ± 0.41
21,CAAACATATTAATGTACACACACCCACCCACAAACA [CACACA_site2752],10.2 ± 0.29

row,Sequence,gcPBM binding intensity (ln)
1,CAATTAAACAATTAAACATGCAAAATGATATAATAA [TGCATGCA_site240],8.87 ± 0.49
2,ATAAAAAAAAGAAAAACACACACATATATATATATA [CACACA_site8243],9.77 ± 0.27
3,TAAAATGAATAAAATTGTACTTAATAATATTTTAAA [XGTACX_site5532],8.23 ± 0.57
4,AAAAAAAAGAAAAACACACACATATATATATATAAT [CACACA_site4707],9.53 ± 0.42
5,ATACAACATATATATACACACATATAATAATAATAA [CACACA_site3367],9.26 ± 0.38
6,CACGCACGCAGACACACACACACACGCACATATATA [CACACA_site6303],10.2 ± 0.38
7,AAAAATAAAAAAAACACACATACCTTATTTTTGTTC [CACACA_site2634],8.98 ± 0.42
8,GTGGAACGTATATTTTCACACACTCTCAAAAGTACA [CACACA_site8722],8.93 ± 0.47
9,TATATATATTATAATACATGCGGTGATGAAAGTTAT [TGCATGCA_site924],9.07 ± 0.58
10,TTCTTTTTAAATTACACACACATATATATATGTATA [CACACA_site3515],9.32 ± 0.41
11,CCTCCCATTTTTACACGTACACATTTAAAATAGACT [XGTACX_site5640],8.95 ± 0.21
12,TGAACCAGATTTAGAAGTACTAAATATTACATACAT [XGTACX_site2437],8.7 ± 0.47
13,CCTTTAAGCAAAAACACACACACATATTTATTTATA [CACACA_site6294],9.41 ± 0.3
14,TATGAAAAAAAAAAAAAAAAAAAAAAAAAAAAAAAA [XGTACX_negctrl_site587],8.02 ± 0.15
15,AAAAAAAAAAGACACACACACAAATACAAATACATA [CACACA_site6334],10 ± 0.28
16,TAAATACATTTATGTACACACACATAGATGTATATT [CACACA_site5618],9.22 ± 0.36
17,AGACATATAATATATACACACATATATATATATATA [CACACA_site1066],9.93 ± 0.085
18,AGTAGTCTGGAGAAAAGTACATAGTATCTGGTAACC [XGTACX_site2024],8.81 ± 0.58
19,AATGTACACCCACCCACACACAAACAAATATATATA [CACACA_site5521],10.1 ± 0.4
20,TAGATACATAAACACACACACACATACATATATACA [CACACA_site9139],10.2 ± 0.23
21,ATAAATCAAAGGCACACACACAAAAAAAAAAAAAAA [CACACA_site160],9.62 ± 0.49

row,Sequence,gcPBM binding intensity (ln)
1,CACAAGAAAGTTCACACACACACATATATATATATA [CACACA_site6009],9.93 ± 0.62
2,GATAAATCATATATAACACACATATGAATATTACAA [CACACA_site1321],8.98 ± 0.35
3,TATATACATATATACACACACATATATATATATATA [CACACA_site2805],9.905 ± 0.0071
4,ATATATATATATAACACACGCAAAAAAATTAAATAA [CACACA_site1400],9.16 ± 0.38
5,ACCTATTTCAAACACACACACACACTAACAAACATA [CACACA_site8233],10 ± 0.13
6,AAATTGAATTAGTTAACACACAACTTTTATTTCATA [CACACA_site2840],8.74 ± 0.4
7,TTAATATAAGCAAATACACACACACCGATATATATA [CACACA_site9269],9.8 ± 0.26
8,TTTCTAATTTATATCACACACATATATAAATAGTAA [CACACA_site6156],8.72 ± 0.42
9,TTCCCATGTAATATTAAACACACACCCATATAACAC [CACACA_site7905],9.505 ± 0.078
10,AAAAATTTGGCATACACACACACACCGACACAGACA [CACACA_site4489],10 ± 0.23
11,TACATAAAATATATCACACATATAATATATATATAT [CACACA_site5834],8.86 ± 0.35
12,AATAAAGGAGCCTATGAACACACACCGGTACATATA [CACACA_site9352],9.33 ± 0.51
13,AAAAAAACACACACATATATATATATATATATATAT [GTGCAC_negctrl_site498],10.2 ± 0.16
14,ATACATCAAGGACACACACACACACCCACACCCACA [CACACA_site8013],10.4 ± 0.27
15,CACAGATAAATTAACACACACACACCCATATATATA [CACACA_site3960],10.05 ± 0.071
16,TATATGTAAATGGACACACACATATATATATATATA [CACACA_site3659],10 ± 0.13
17,AAATAATTCAAAAAAACACACAAATTACAAAATAAA [CACACA_site269],8.92 ± 0.55
18,AAAAATTAAAAGAAAATACACACCTGTGGGTGCTTA [CACACA_site1988],8.54 ± 0.47
19,TGCAGTCTGGAGAAACGTACATAGTATCTGGTAGCT [XGTACX_site4937],8.94 ± 0.57
20,TTTGCCATAAAACACACACACATGTAAACCCCCTTT [CACACA_site1646],9.76 ± 0.2
